# HCV inh: qHTS Assay for Inhibitors of Hepatitis C Virus (HCV). AID 651820, 2012. 340,000 compounds, 3.4% hits. Potency, µM (top dose mostly 41.8 µM), inactives show at the highest dose activity change, negative = inhibition, actives largely listed as inhibitors. Huh7.5.1 HCVcc-Cre infection, luciferase reporter, 44 h; also: potency is read from the fitted curve at half-maximal effect; % is scaled to controls: 0 for no effect and ±100 for the full control effect
#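 HCVcc-Cre virus at an moi near 0.5 was added right after compound to cells cultured 4 h from seeding (1,000 cells/well). Luciferase activity was determined 44 h later, 15 min after substrate addition at RT.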
# Sm TGR block: qHTS Assay for the Inhibitors of Schistosoma Mansoni Peroxiredoxins; Potency, µM (titrated, usually from 114 µM), inactives show at the highest dose activity change, negative = inhibition, actives largely listed as inhibitors; AID 485364, 2010; 360,000 compounds, 3% hits; purified TGR, DTNB reduction, TNB absorbance 405 nm; also: potency is read from the fitted curve at half-maximal effect; % is scaled to controls: 0 for no effect and ±100 for the full control effect; nearly all actives have a fitted effect of over 60% in size
#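 First, TGR (20 nM dispensed) and NADPH were mixed with compound. Second, a 15 min room-temperature incubation followed. Third, further NADPH and then DTNB were added to start the reaction. Finally, TNB absorbance was monitored kinetically.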
# Pf growth 48h: Primary qHTS for delayed death inhibitors of the malarial parasite plastid, 48 hour incubation; P. falciparum luciferase growth in erythrocytes, 48 h; Potency, µM (top dose mostly 28.7 µM), inactives show at the highest dose activity change, negative = inhibition, actives largely listed as inhibitors; 310,000 compounds, 5.9% hits; also: potency is read from the fitted curve at half-maximal effect; % is scaled to controls: 0 for no effect and ±100 for the full control effect
#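 Parasite viability was followed by luminescence of a genomically integrated firefly luciferase. Cultures held 0.1% parasitemia at 2% hematocrit (final), incubated under 5% CO2 at 37 C.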
# Pf growth 96h: Primary qHTS for delayed death inhibitors of the malarial parasite plastid, 96 hour incubation; P. falciparum luciferase reporter growth, 96 h; Potency, µM (series often up to 28.7 µM), for the others: at the highest dose activity change, negative = inhibition, actives largely listed as inhibitors; 320,000 compounds, 6.9% hits; also: potency is read from the fitted curve at half-maximal effect; % is scaled to controls: 0 for no effect and ±100 for the full control effect
#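 Delayed-death screen, second-generation endpoint: infected erythrocytes, 2% hematocrit, 0.05% parasitemia final; 96 hours at 37 C, 5% CO2; luciferase detection reagent; luminescence decrease equals reduced growth.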
# SARS PLpro yeast: qHTS of Yeast-based Assay for SARS-CoV PLP. S. cerevisiae expressing SARS-CoV PLpro, growth rescue. Potency, µM (highest dose often 32.9 µM), inactives show at the top dose activity, positive = growth rescue, usual class: activators. 330,000 compounds, 0.19% hits. AID 485353, 2010; calls by dose curve; also: potency is read from the fitted curve at half-maximal effect; 0% is about no effect; nearly all actives have a fitted effect of over 55% in size
# HCMV inh: qHTS Assay for inhibitors of the human cytomegalovirus (HCMV) | 410,000 compounds, 4.5% hits | HFF cells, HCMV-luciferase reporter, 72 h; active compounds read low | activity change, negative = inhibition, % at 57.5 µM; in the data active = activity change below about -60%; inconclusive = no clear call, values can overlap the other calls; inactive = above about -39%; also: % is scaled to controls: 0 for no effect and ±100 for the full control effect
#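 Steps: HFFs plated, 16 h 37C; compounds added; HCMV-luciferase added to MOI 1 PFU/cell; 72 h 37C; OneGlo reagent, 5 min room temperature; luminescence read, normalized to controls.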
# The depositor's hits bear a star; u = inconclusive; x = no result shown; [ ] = another dose, or the depositor's remark. A selection: hits, their analogues and other compounds. The true share with any hit is near 15%. Unless noted, calls follow the shape of the dose curve; as a rule, active = well fitted curve in the direction sought with a large enough effect; inconclusive = small, poorly fitted or top-dose-only effect, or another doubt; inactive = no such curve, though single readings can be large; an effect the other way counts as inactive or inconclusive.
SMILES,HCV inh,Sm TGR block,Pf growth 48h,Pf growth 96h,SARS PLpro yeast,HCMV inh
Cc1c(C(=O)N/N=C/c2cccs2)nc2ccccn12,6%,-5%,30%,65%,-12%,u
COCCn1nnnc1CN(CCCN1CCOCC1)Cc1cc2c(C)ccc(C)c2[nH]c1=O,-1%,13µM*,6%,12%,-3%,42
Cc1ccc(NC(=O)CSc2nc3ccccc3n2CC(=O)N2CCC(C)CC2)cc1C,x,-8%,x,x,x,-36
O=C(CCCN1C(=O)c2ccccc2C1=O)NCCCN1CCOCC1,1%,-8%,-4%,x,-2%,33
Cc1[nH]c(=O)[nH]c(=O)c1NS(=O)(=O)c1ccc2c(c1)CCCC2,-6%,-1%,-13%,x,29%,-12
CCC(C)(C)NC(=O)C(c1ccccc1F)N(Cc1ccco1)C(=O)Cn1nnc2ccccc21 (stereo not given),-18%,u,u,u,14%,u
Cc1ccc(-c2nnc3ccccc3c2C(=O)Nc2cccc(Cl)c2)cc1,x,4%,x,x,x,0
Cc1ccc(S(=O)(=O)N2CCN(C(=O)CSCc3ccc(C(C)C)cc3)CC2)cc1,u,-4%,9.3µM*,u,-4%,u
COc1cc(-c2noc(CSc3nc(-c4ccccc4)cc(=O)[nH]3)n2)cc(OC)c1OC,x,-1%,x,x,x,0
CN1C(=O)/C(=C/c2ccc(C(=O)Nc3ccc(O)cc3C(=O)O)cc2)SC1=S,5%,5%,-24%,u,0%,-34
Cc1ccccc1-c1nnc(SCC(=O)Nc2cccnc2Cl)o1,11%,x,x,x,4%,48
C/C(=N/NC(=O)c1ccc(C(C)(C)C)cc1)c1ccccn1,3.5µM*,x,x,x,x,-98*
Cc1cc(CNC(=O)CC2C(=O)NCCN2Cc2ccccc2C(F)(F)F)on1 (stereo not given),-19%,35µM*,u,-3%,1%,-32
O=C(N/N=C/c1cccs1)c1cccc(NC(=O)c2ccccc2Cl)c1,-10%,-7%,5%,-13%,3%,-27
C=CCOc1ccccc1/C=N/NC(=O)c1ccc(Cl)cc1Cl,-18%,-14%,4%,-9%,-20%,10
O=C(NCCCCNC(=O)c1ccc(F)cc1)c1ccc(F)cc1,6%,-4%,3%,2.6µM*,-3%,1
C=CCOc1ccccc1CNCc1ccc(F)cc1,7%,-8%,-13%,2.3µM*,0%,-26
O=C(NC(c1ccccc1)c1cc(Cl)c2cccnc2c1O)c1cccnc1 (stereo not given),-13%,-3%,0.66µM*,9%,1.8µM*,-100*
COc1ccc(CC(NC(C)=O)C(=O)NC2CCN(S(=O)(=O)c3cccc4ccccc34)CC2)cc1OC (stereo not given),u,u,x,13µM*,7%,12
NC(=O)c1c(NC(=O)COC(=O)c2ccc(S(=O)(=O)Nc3ccccc3)cc2)sc2c1CCCC2,u,1%,15%,-23%[5.75 µM],1%,13
C[C@@H](NC(=O)c1nc[nH]c1C(=O)N(C)Cc1ccccc1)c1ccccc1,12%,-8%,-13%,15%,-2%,9
CCOc1ccc(C(=O)Nc2ccc3oc(-c4cccc5ccccc45)nc3c2)cc1,x,-5%,x,x,x,u
CC(=O)C1=NN(c2ccccc2)C2(S1)S/C(=C\c1ccccc1)C(=O)N2c1ccccc1 (stereo not given),u,-14%,12µM*,x,3%,-8
COc1ccc(NC(=O)c2cccnc2)c(OC)c1,-14%,3%[11.4 µM],x,15µM*,5%,-21
O=C(CSc1nc2cc(C(=O)NC3CCCC3)ccc2c(=O)n1CC1CCCO1)c1cccc(Cl)c1 (stereo not given),x,-7%,x,x,x,-30
SMILES,HCV inh,Sm TGR block,Pf growth 48h,Pf growth 96h,SARS PLpro yeast,HCMV inh
O=C(Nc1nnc(-c2ccccc2Cl)s1)c1ccccc1F,7%,28µM*,4%,-21%,1%,13
CC1(C)CC(NC(=O)COc2ccc(Br)cc2Cl)CC(C)(C)N1,25µM*,-25%,-9%,-22%,-1%,-16
CCCCOc1ccccc1C1C(C(=O)OC)=CN(CC)C=C1C(=O)OC,-20%,-5%,u,179%,-11%,u
Cc1ccc2nc(-c3ccccc3)cc(C(=O)N3CCN(S(=O)(=O)c4c(C)noc4C)CC3)c2c1,u,-14%,12µM*,10µM*,4%,-8
COC(=O)c1ccc(S(=O)(=O)NNC(=O)COc2ccc(C)cc2)cc1,-4%,-9%,22%,5.2µM*,u,3
COc1ccc(C(=O)NC(=S)NNC(=O)c2cnccn2)cc1,u,-12%,2.6µM*,u,-26%,-85*
CCCC1=Nc2cc(C(=O)NC3CCCC3)ccc2Sc2ccc(C)cc21,x,1%,x,x,x,-79*
Cc1ccc(SCc2cc(=O)c3c(=O)n(-c4ccccc4)[nH]c3[nH]2)cc1,25%,-35%,3%[5.75 µM],9.3µM*,0%,-10
COc1ccc(Oc2nc(-c3ccccn3)nc3ccccc23)cc1,13µM*,12%,1.7µM*,0.37µM*,-3%,-70*
O=C(c1cc(F)ccc1F)C1CCCN(C(=O)c2ccc(F)cc2Cl)C1 (stereo not given),u,6%,-13%,1.2µM*,-1%,u
CCOC(=O)C1=CCN(S(=O)(=O)c2ccccc2Cl)C1c1cccc(Br)c1 (stereo not given),x,x,x,x,x,-26
CCCCN1CC(=O)N2[C@H]3c4ccccc4OC[C@@H]3[C@H](c3ccccc3)[C@]2(C)C1=O,u,1%,u,5.9µM*,-3%,2
Cc1ccc(N(C(=O)CNC(=O)c2ccco2)C(C(=O)NC2CCCC2)c2cccnc2)c(C)c1 (stereo not given),7%,-3%,-22%,-3%,2%,-23
O=C(Nc1ccc(-c2cn3ccsc3n2)cc1)c1ccc(F)c(S(=O)(=O)N2CCOCC2)c1,5.6µM*,-18%,0%,9.3µM*,-3%,u
Cc1ccc(Nc2nc(C)cc(C)c2C#N)c(C)c1,x,x,x,x,x,-22

# High-throughput results (PubChem BioAssay)
